From ChEMBL document CHEMBL3988442, “University of Dundee, Small-Polar-MMV Screening Library” (2021)
The whole screen tested about 48,000 compounds, of which about 13,000 (27%) showed an effect of 50% or more. The list shows a part of the results.

Tested on: Wolbachia pipientis
Assay: Anti-Wolbachia Cell-Based Screen
Type: functional
Set-up: scale not given: in the data most compounds retested in dose-response had high values
Conditions: 5 µM

Structure (SMILES)	Percent Effect [%]
Cc1cccc2[nH]c(C3CCCN(Cc4ccccc4C(=O)O)C3)nc12 (stereo not drawn)	94.13
COc1ccc(NC(=O)c2nc3ccccc3n(C)c2=O)c(OC)c1	115.5
Cc1cccnc1C(=O)N1CCCC(c2[nH]ncc2S(C)(=O)=O)C1 (stereo not drawn)	-6.313
CC1CCN(C(=O)c2cccc3ncccc23)CC1	-1.834
CN1CCN(CC2(O)CCN(C(=O)CCc3ccccc3F)C2)CC1 (stereo not drawn)	132.9
COc1cccc(CCC(=O)N2CCC[C@@H](N)[C@@H]2c2ccccc2F)c1.Cl	156.6
O=C(Cn1nnn(-c2cccs2)c1=O)NCC1CCOC1 (stereo not drawn)	8.767
O=C(NCc1cnc2n1CCN(CC1CC1)CC2)C1CCC1	16.9
CCNC(=O)C(C)NC(=O)Nc1ccccc1SCC (stereo not drawn)	-19.41
NS(=O)(=O)c1cc(C(=O)N2CCCCC2)cs1	6.219
CS(=O)(=O)N1CCC(c2nc3ccc(-c4cccc(F)c4)cn3n2)CC1	121.7
NC(=O)C(NC1CCN(CC2CCCCC2)CC1)c1ccccc1 (stereo not drawn)	-8.499
COc1cc(OC)cc(N2CCC(NCc3occc3C)C2=O)c1 (stereo not drawn)	-29.36
CS(=O)(=O)NCc1cn2c(n1)CN(Cc1cccnc1)CC2.O=C(O)C(F)(F)F.O=C(O)C(F)(F)F	116.6
COc1cccc(CCNC(=O)CN2CCN(C)CC2C)c1 (stereo not drawn)	5.841
COCc1ncn2c1CN(C(=O)c1cccc3cccnc13)CC2.O=C(O)C(F)(F)F	103
COc1c(C2CCCN2c2ncnc3sccc23)c(C)nn1C (stereo not drawn)	-10.8
O=C(Cc1cccc(F)c1)NCCNCc1cccc(O)c1	-5.303
N#CCCN(C(=O)COC1CCCC1)C1CC1	-11.78
Cc1nnc(NC(=O)N2CCN(Cc3ccc(F)cc3)C(=O)C2)s1	-5.387
Cc1cc(Br)c(O)c(C(=O)N2CCC(CN3CCCCCC3)CC2)c1	20
CCOc1ccc(S(=O)(=O)Nc2cnc(OC)nc2OC)cc1	-50.06
O[C@H]1[C@H](n2cc(-c3ccccn3)nn2)c2ccccc2C12CCNCC2	-37
Cc1nc(CN2CCCC(N(C)CCc3ccncc3)C2)no1 (stereo not drawn)	-4.077
CNC(=O)c1cc2c(nc1NCC1CC1)CCNCC2	13.18

Structure (SMILES)	Percent Effect [%]
O=C(NCC1(O)CCOCC1)c1ccc(F)cc1	96.45
CCN1CCc2[nH]nc(C(=O)N3CCCC3C)c2C1.O=C(O)C(F)(F)F (stereo not drawn)	-0.9609
CN(C)CCNC(=O)c1cc2c(s1)CCN2S(C)(=O)=O	114.7
O=C(Cc1cccnc1)N1CCCC(n2cncn2)C1 (stereo not drawn)	106.6
Cc1ccc(CN2CC[C@H]3[C@H]2CCN3S(C)(=O)=O)s1.O=C(O)C(F)(F)F	-3.604
CN1CCN(C(=O)CCCc2ccccn2)c2ccc(F)cc21	-53.44
CSc1ncc(CN2CC(Oc3c(C)cccc3C)C2)cn1	-6.082
CN(Cc1ccc(Br)o1)C(=O)Nc1cccnc1	14.31
CC(C)c1ccc(S(=O)(=O)NC2CCN(CC(F)(F)F)C2)cc1 (stereo not drawn)	12.82
Cc1cc(N2CCCN(Cc3ccc(C)o3)CC2)ccn1	-3.581
CNC(=O)CCc1cc(C)nc(C2CCN(CC(=O)N(C)C)CC2)c1	129.2
O=C1Cc2cc(NC(=O)N3CCCN(Cc4cccs4)CC3)ccc2N1	-14
CC[C@@]1(O)CCN(Cc2cc(C3CCCCC3)no2)C[C@H]1O	5.851
CN1CCCCC12CCN(c1nncs1)CC2.O=C(O)C(F)(F)F	-22.78
C=C(C)COc1ccccc1CN1CCCC(C(=O)NCCCO)C1 (stereo not drawn)	100.8
CC(=O)NCCn1ccc(-c2ccccn2)n1	104.5
CS(=O)(=O)CCOCCNc1ccc2ccc(F)cc2n1	5.905
CCn1c(C)cc(C(=O)NCc2ccc(CS(C)(=O)=O)cc2)c1C	4.177
Cc1noc(C)c1-c1cc(CCC2CN(C(=O)CN)CCO2)ncn1 (stereo not drawn)	152
Cc1nc(C)n(CC2CCCN(CC(=O)Nc3c(C)n[nH]c3C)C2)n1 (stereo not drawn)	-12.55
O=C(CCc1ccsc1)NCc1ccnc(OC2CCOCC2)c1	-13.16
CCS(=O)(=O)N1CCc2ncnc(C)c2CC1	-1.649
O=C1NCCO[C@H]2CN(C(=O)Cc3csc4ccccc34)CC[C@@H]12	14.47
CC1CN(C)CCN1C(=O)c1cnc2onc(CC(C)(C)C)c2c1 (stereo not drawn)	4.024
COc1ccc(CNc2cnn(CC(F)F)c2)cc1	98.47

Structure (SMILES)	Percent Effect [%]
CCOc1ccc([C@@H]2N[C@H](c3nccs3)Cc3ccsc32)cc1OC	113.5
CCC(C)CNCC1(S(C)(=O)=O)CCOCC1 (stereo not drawn)	-24.39
CNc1nc(C2CCCN2C(C)=O)nc2c1CN(C1CCCC1)CC2 (stereo not drawn)	121.2
O=S(=O)(c1ccc(Cl)cc1)N1CCC(OCc2ccccn2)C1 (stereo not drawn)	-17.23
O=C(Cc1c[nH]c2ccccc12)NCC1CCN(Cc2c[nH]cn2)C1 (stereo not drawn)	-4.859
CCCN(CC)C(=O)c1ncn2c1CN(C)S(=O)(=O)c1ccccc1-2	93.03
Cc1ccc(C(=O)NS(C)(=O)=O)cc1I	-7.571
Cc1nccn1C1CCCN(C(=O)c2cccc(OCC(N)=O)c2)C1 (stereo not drawn)	92.13
O=C(c1ccoc1)N1C[C@H]2CC[C@@]3(N=C(c4ccccc4)NC3=O)[C@H]2C1	-13.12
CCNC(=O)NCc1ccc(CN2CCCC(C)C2)cc1 (stereo not drawn)	-3.525
CCOCC(=O)N1CCC2(CC1)COC(COCc1ccccn1)C2.O=C(O)C(F)(F)F (stereo not drawn)	-4.838
Cc1cc(C2CCCN2c2ncc(C(N)=O)cc2Cl)no1 (stereo not drawn)	-5.991
CC(C)n1cnnc1CN1CCC2(CCCN(C3CCCCC3)C2=O)C1 (stereo not drawn)	113.2
COCCn1cc(NCc2c[nH]nc2-c2ccc(OC)cc2)cn1	-43.6
CCC(CO)NC(=O)Nc1cc(F)ccc1Br (stereo not drawn)	7.156
N#Cc1cccnc1N1CCCC(CO)(Cc2cccc(Cl)c2)C1 (stereo not drawn)	-4.475
Cc1cccc(CC(=O)N2CCN(c3nccn3C)CC2)c1.Cl	119.3
CN(C)S(=O)(=O)N1C[C@@H]2CC[C@H](C1)N(Cc1ccc3[nH]ccc3c1)C2	10.36
CCN(CC)C(=O)CCCNC(=O)c1csc(NC2CC2)n1	-10.76
CCn1c(CC2CCN(C(=O)c3cc(C(C)C)nn3C)CC2)n[nH]c1=O	0.9199
CCOc1nnc(CN(CC)CC(=O)NC(C)C)s1	101.2
CN(C)c1nccc(C2CN(c3ccccc3)CCO2)n1 (stereo not drawn)	99.49
O=C(NCCc1cccnc1)c1ccc2nccn2c1	-5.38
CCc1ccc(NC(=O)C2CCN(C(=O)COC)CC2)cc1	-3.205
Cn1c(CS(=O)(=O)Cc2ccc(Cl)cc2)cc(=O)n(C)c1=O	5.826

Structure (SMILES)	Percent Effect [%]
CCc1noc(C(C)N(C)CC(=O)Nc2ccc(C)cc2)n1 (stereo not drawn)	3.049
O=C(c1ncoc1C1CCCO1)N1CCCC2(CCCCC2)C1 (stereo not drawn)	-7.896
CC(NC(=O)NCC1(c2ccc(F)cc2)CCCC1)c1nncn1C (stereo not drawn)	121.9
Cc1cc(C(=O)NC2(C#N)CCSCC2)n(C)n1	-9.689
CC(CC(F)(F)F)NCc1ccccc1-n1ccnc1 (stereo not drawn)	3.95
CCc1ccc(C2COCCN2C(=O)Nc2cc(C)on2)o1 (stereo not drawn)	-5.597
CC1(C)CN(Cc2c[nH]c(CC3CCCC3)n2)CC[C@]1(C)O	-6.969
CCn1ccnc1CN1CCC(Oc2ccccc2F)(C(=O)O)CC1	-0.1414
Cc1c(C(=O)N2CCN(C)[C@@H]3CS(=O)(=O)C[C@@H]32)[nH]c2ccc(F)cc12	22.59
N#Cc1ccnc(SCC2CN=C(N3CCOCC3)S2)c1 (stereo not drawn)	11.27
CC(C)CCc1noc(CN2CCCN(C(=O)c3ccco3)CC2)n1	-6.659
COC(=O)NC1(C(=O)NCc2ccc(-c3ccn[nH]3)cc2)CCCC1	-10.61
c1ccc(-c2nc(CN3CCn4c(nnc4C4CC4)C3)cs2)cc1	1.064
CC(C)C(=O)N1CCN(S(=O)(=O)C2CC2)CC2(CC(=O)N(C)C2)C1 (stereo not drawn)	-3.068
CCn1cc(CN2CCC(c3[nH]ncc3S(C)(=O)=O)C2)cn1 (stereo not drawn)	105.5
CCn1ccnc1CN1CCN(C(C)C(=O)NC2CCCCC2)CC1 (stereo not drawn)	-10.14
CCN(CC(C)C#N)C(=O)CNc1ccc(F)c(C)c1 (stereo not drawn)	98.55
Cc1cnn(CC2CN(Cc3cccc(C(=O)N(C)C)c3)CCO2)c1 (stereo not drawn)	5.735
COC(=O)CN(Cc1ccccc1C)C(=O)CCCNC(=O)C1CC1	-13.3
Cc1nc(N2CCCC2C(=O)NCc2ccsc2)nc2ccccc12 (stereo not drawn)	-0.4338
CN(Cc1ccncc1)C1CCC[C@@H]2CN(c3ncccn3)C[C@H]12 (stereo partly drawn)	-7.905
COc1ccc(CCN2CC(c3nc(CSC)no3)CCC2=O)cc1 (stereo not drawn)	-1.637
CC(=O)Nc1nc(C2CCN(C(=O)C3CCC3)CC2)cs1	103.4
